Test results taken from PMC5540273 (PLoS ONE, 2017).

System: T1, p38-gamma
T1 construct: gene MAPK12
Conditions: concentration: 1 μM, replicates: in singlicate; n = 1
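Also: KINOMEscan kinase panel screen.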

| SMILES | %Inh [%] |
| --- | --- |
| COc1ccc(Nc2nccc(N3CCC(NC(=O)c4cc5ccccc5s4)C3)n2)cc1 (stereo not drawn) [GSK1379738] | 9 |
| Cl.Cl.Cl.N#Cc1ccc(CCNc2nccc(-c3cccc(CN4CCNCC4)c3)n2)cc1 [GSK2137462] | 27 |
| O=c1cc(N2CCOCC2)nc2n(Cc3ccccc3F)ccn12 [GSK2297428] | 0 |
| O=C(Nc1n[nH]c2cc(-c3ccsc3)ccc12)C1CC1 [SB-732932] | 28 |
| Cc1ccc(-c2nc(Nc3ccncc3)c3ccccc3n2)s1 [GSK189015] | 12 |
| O=C(Nc1n[nH]c2nc(-c3ccco3)c(Br)cc12)C1CCN(Cc2ccccc2)C1.O=C(O)[C@H](O)[C@@H](O)C(=O)O (stereo not drawn) [SB-742034] | 20 |
| O=C(Nc1n[nH]c2nc(-c3cccs3)c(Br)cc12)C1CC1 [SB-735297] | 0 |
| CC(C)c1ccc(O)cc1Nc1ccnc2ccc(C(F)(F)F)cc12 [GW482059] | 0 |
| CS(=O)(=O)CCNCc1nc(-c2ccc3ncnc(Nc4ccc5c(cnn5Cc5ccccc5)c4)c3c2)cs1.Cl.Cl [GW569716] | 0 |
| COC(=O)c1cccc(NC(=O)NC2CCN(c3ccnc(Nc4ccc(F)cc4)n3)C2)c1 (stereo not drawn) [GSK1379725] | 0 |
| Cc1ccccc1Cn1ccn2c(=O)cc(N3CCOCC3)nc12 [GSK2269905] | 0 |
| COC(=O)C(Cc1ccccc1)NC(=O)NC1CCN(c2ccnc(Nc3ccc(F)cc3)n2)C1 (stereo not drawn) [GSK1379714] | 12 |
| Nc1cccc(-c2ccc3c(N)n[nH]c3c2)n1 [GSK2192730] | 0 |
| COc1ccc(Nc2nccc(NCCNC(=O)Nc3cc(C)ccc3C)n2)cc1 [GSK1379899] | 0 |
| CCCCc1nn2ncccc2c1-c1ccnc(NC2CC2)n1 [GW684374] | 0 |
| COc1ccc2cc(-c3nc(-c4ccccc4C(C)C)[nH]c3-c3ccncc3)ccc2c1 [SB-660566] | 0 |
| FC(F)(F)c1ccccc1-c1cc(-c2c[nH]nc2-c2ccccn2)ccn1 [GW679396] | 0 |
| CCn1c(-c2ccccc2)nc2cnccc21 [SB-733416] | 0 |

| SMILES | %Inh [%] |
| --- | --- |
| Fc1ccc(-c2nn3cccc(F)c3c2-c2ccncc2)cc1 [GW475620] | 0 |
| COc1cccc(C2=C(Nc3cc(Cl)c(O)c(Cl)c3)C(=O)NC2=O)c1 [SB-390767] | 0 |
| Cc1nccc(-c2c(-c3ccc(F)cc3)ncn2CCCN2CCOCC2)n1.Cl [SB-282975] | 26 |
| Cc1c(Cn2c(C)c(C)n3c(=O)cc(N4CCOCC4)nc23)cccc1C(F)(F)F [GSK2328680] | 0 |
| c1ccc(-c2ccnc3[nH]ccc23)cc1 [SB-693578] | 0 |
| COC(=O)c1cccc(NC(=O)NC2CCN(c3ccnc(Nc4ccc(OC)cc4)n3)C2)c1 (stereo not drawn) [GSK1379746] | 0 |
| CCc1ccc(-c2ccc3c(c2)-c2n[nH]cc2S(=O)(=O)N3C)cc1 | 0 |
| Cc1cnc(N)c(/C=C/c2cncc(C(=O)NCCc3ccc(Cl)cc3Cl)c2)c1.Cl [GSK190937] | 52 |
| Cn1cncc1-c1cc2c(Nc3ccc(OCc4ccccc4)cc3)ncnc2cn1 [GW281179] | 0 |
| COc1ccc(Nc2nccc(N3CCC(NC(=O)C(C)c4ccc(Cl)cc4)C3)n2)cc1 (stereo not drawn) [GSK1379735] | 22 |
| Fc1ccc(-c2nc[nH]c2-c2ccncc2)cc1 [SB-217360] | 39 |
| O=c1cc(N2CCOCC2)nc2n(Cc3cccc(Cl)c3Cl)c3ccccc3n12 [GSK2299009] | 30 |
| NS(=O)(=O)c1cccc(N/C=C2\C(=O)Nc3ccc(S(=O)(=O)Cc4c(Cl)cccc4Cl)cc32)c1 [GSK398099] | 7 |
| COc1cccc(NC(=O)Nc2ccc(C)c(-c3ccc(C(=O)Nc4ccncc4)cc3)c2)c1 [GSK1398474] | 27 |
| CN1c2ccc(-c3ccc(C(N)=O)cc3)cc2-c2[nH]ncc2S1(=O)=O | 0 |
| COc1ccc(CSc2nnc(-c3ccc4c(c3)CCO4)o2)cc1 | 0 |
| COC(=O)C(NC(=O)NC1CCN(c2ccnc(Nc3ccc(F)cc3)n2)C1)c1ccccc1 (stereo not drawn) [GSK1379712] | 23 |
| Cc1ccc(NC(=O)Nc2ccc(Cl)c(C(F)(F)F)c2)cc1-c1ccc(C(=O)Nc2ccncc2)cc1 [GSK1398470] | 27 |
